Measurements from PubChem BioAssay AID1159580 (chemical genetic matrix, 2015).
About 2,000 (36%) of roughly 5,500 compounds were called active. Not shown: some 18% with an inconclusive outcome. The list shows a part of the results. A number with no mark means an inactive call. Rule as the data show it: active = normalized growth mostly below about 0.91 (no sharp cut-off); inconclusive = no clear call, values can overlap the other calls; inactive = mostly above about 0.92.

Assay: chemical genetic growth profiling, strain panel (AID 1159580);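 also: tested at 20 µM; growth read once vehicle control cultures reached saturation at 30 °C; 1 = growth at the plate median or of vehicle wells; lower values mean less growth of the strain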
Conditions: S. cerevisiae deletion strains, growth OD

O=c1cccc2ccc(O)c(O)c2c1O
normalized growth (locus YJL187C, strain SWE1 (second series), hits give low values): 0.106 (active)
normalized growth (locus YJL187C, strain SWE1, hits give low values): 0.893 (active)
normalized growth (locus YJR075W, strain HOC1, hits give low values): 0.358 (active)
normalized growth (locus YKL068W, hits give low values): 1.08 [resistant] (active)
normalized growth (locus YKL085W, strain MDH1 (second series), hits give low values): 1.04
normalized growth (locus YKL085W, strain MDH1, hits give low values): 1.04
normalized growth (locus YKL160W, strain elf1, hits give low values): 0.901 (active)
normalized growth (locus YKR001C, strain vps1, hits give low values): 0.453 (active)
normalized growth (locus YKR026C, strain gcn3, hits give low values): 0.965
normalized growth (locus YKR091W, strain srl3, hits give low values): 0.99
normalized growth (locus YLL001W, strain dnm1, hits give low values): 0.917
normalized growth (locus YLL026W, hits give low values): 0.913 (active)
normalized growth (locus YLL041C, strain sdh2, hits give low values): 0.944
normalized growth (locus YLR027C, strain aat2, hits give low values): 0.897 (active)
normalized growth (locus YLR039C, strain RIC1, hits give low values): 0.179 (active)
normalized growth (locus YLR058C, strain SHM2, hits give low values): 0.126 (active)
normalized growth (locus YLR102C, strain apc9, hits give low values): 0.966
normalized growth (locus YLR221C, strain rsa3, hits give low values): 0.854 (active)
normalized growth (locus YLR258W, strain gsy2, hits give low values): 0.903 (active)
normalized growth (locus YLR262C, strain YPT6 (second series), hits give low values): 0.397 (active)
normalized growth (locus YLR268W, strain sec22, hits give low values): 0.285 (active)
normalized growth (locus YLR320W, strain mms22, hits give low values): 0.689 (active)
normalized growth (locus YLR330W, strain CHS5, hits give low values): 0.615 (active)
normalized growth (locus YLR342W, strain FKS1 (second series), hits give low values): 0.183 (active)
normalized growth (locus YLR342W, strain FKS1, hits give low values): 0.893 (active)
normalized growth (locus YLR357W, strain rsc2, hits give low values): 0.857
normalized growth (locus YLR370C, strain arc18, hits give low values): 0.903 (active)
normalized growth (locus YLR371W, strain rom2, hits give low values): 0.651 (active)
normalized growth (locus YLR384C, strain iki3, hits give low values): 0.944
normalized growth (locus YLR418C, strain cdc73, hits give low values): 0.26 (active)
normalized growth (locus YML016C, strain PPZ1, hits give low values): 0.0765 (active)
normalized growth (locus YML032C, strain rad52, hits give low values): 0.785 (active)
normalized growth (locus YML120C, strain ndi1, hits give low values): 0.208 (active)
normalized growth (locus YML124C, strain tub3, hits give low values): 0.742 (active)
normalized growth (locus YMR058W, strain fet3, hits give low values): 0.344 (active)
normalized growth (locus YMR078C, strain ctf18, hits give low values): 0.965
normalized growth (locus YMR125W, strain sto1, hits give low values): 1
normalized growth (locus YMR129W, hits give low values): 0.976
normalized growth (locus YMR205C, strain PFK2, hits give low values): 0.722 (active)
normalized growth (locus YMR223W, strain ubp8, hits give low values): 0.69 (active)
normalized growth (locus YMR231W, strain pep5, hits give low values): 0.463 (active)
normalized growth (locus YMR263W, strain SAP30, hits give low values): 0.481 (active)
normalized growth (locus YMR307W, strain GAS1, hits give low values): 0.34 (active)
normalized growth (locus YNL067W, strain RPL9B, hits give low values): 0.271 (active)
normalized growth (locus YNL071W, strain lat1, hits give low values): 0.87 (active)
normalized growth (locus YNL209W, strain ssb2, hits give low values): 0.722 (active)
normalized growth (locus YNL233W, strain BNI4, hits give low values): 0.419 (active)
normalized growth (locus YNL248C, strain rpa49, hits give low values): 0.912
normalized growth (locus YNL250W, strain rad50, hits give low values): 1.06
normalized growth (locus YNL271C, strain bni1, hits give low values): 0.97
normalized growth (locus YNL298W, strain CLA4, hits give low values): 0.982
normalized growth (locus YNL307C, strain MCK1, hits give low values): 0.799 (active)
normalized growth (locus YNL322C, strain KRE1 (second series), hits give low values): 0.959
normalized growth (locus YNL322C, strain KRE1, hits give low values): 0.105 (active)
normalized growth (locus YNR049C, strain mso1, hits give low values): 0.98
normalized growth (locus YNR052C, strain pop2, hits give low values): 0.328 (active)
normalized growth (locus YOL012C, strain htz1): 0.205
normalized growth (locus YOL147C, strain pex11, hits give low values): 0.65 (active)
normalized growth (locus YOR001W, strain rrp6, hits give low values): 0.892
normalized growth (locus YOR061W, strain CKA2, hits give low values): 0.255 (active)
normalized growth (locus YOR069W, strain VPS5, hits give low values): 0.176 (active)
normalized growth (locus YOR070C, strain gyp1, hits give low values): 0.902 (active)
normalized growth (locus YOR080W, strain dia2, hits give low values): 0.973
normalized growth (locus YOR083W, strain WHI5, hits give low values): 0.86 (active)
normalized growth (locus YOR106W, strain vam3, hits give low values): 0.592 (active)
normalized growth (locus YOR136W, strain idh2, hits give low values): 0.712 (active)
normalized growth (locus YOR144C, strain elg1, hits give low values): 0.788 (active)
normalized growth (locus YOR184W, strain ser1, hits give low values): 0.332 (active)
normalized growth (locus YOR265W, strain rbl2, hits give low values): 0.939
normalized growth (locus YOR270C, strain vph1, hits give low values): 0.369 (active)
normalized growth (locus YOR290C, strain snf2, hits give low values): 0.376 (active)
normalized growth (locus YOR316C, strain cot1, hits give low values): 0.881 (active)
normalized growth (locus YPL051W, strain arl3, hits give low values): 0.672 (active)
normalized growth (locus YPL078C, strain atp4, hits give low values): 0.466 (active)
normalized growth (locus YPL106C, strain sse1, hits give low values): 0.815 (active)
normalized growth (locus YPL240C, strain hsp82, hits give low values): 0.972
normalized growth (locus YPR119W, strain clb2, hits give low values): 0.984
normalized growth (locus YPR141C, strain kar3, hits give low values): 1.04
normalized growth (locus YPR163C, strain tif3, hits give low values): 0.764 (active)
normalized growth (locus YPR167C, strain met16, hits give low values): 0.81 (active)
normalized growth (strain wtn01, hits give low values): 0.337 (active)
